# In PubChem BioAssay (EPA / NIEHS):
# Records with an inconclusive call do not appear. Active and inactive are the calls of the source. The calls were made as follows, unless noted: active = hit-call score of the fitted dose curve at least 0.9, where 1 is the maximum; inactive = score below 0.9.
# Key:
# [1] = CCTE_Shafer_MEA_dev_firing_rate_mean: CCTE's Neural Network Formation Assay for Mean Firing Rate, Shafer Lab (AID 2284031)
# Outline: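 Developing rat cortical networks on MEA plates undergo 12-day compound exposure. Firing frequency, averaged across active electrodes, is integrated as area under the curve over four recording days, referenced to DMSO.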
# [2] = CCTE_Shafer_MEA_dev_per_burst_spike_percent: CCTE's Neural Network Formation Assay for Percent of Spikes in a Burst, Shafer Lab (AID 2284032)
# Outline: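 Rat primary cortical neurons on 16-electrode MEA wells, dosed from plating day 0 for 12 days with renewal on DIV 5 and 9; spikes-in-bursts percentage averaged over bursting electrodes, collapsed as AUC across days 5, 7, 9, 12; loss direction versus DMSO.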
# [3] = CCTE_Shafer_MEA_dev_active_electrodes_number: CCTE's Neural Network Formation Assay for Number of Active Electrodes, Shafer Lab (AID 2284040; active = hit-call score of the fitted dose curve at least 0.9, where 1 is the maximum)
# Outline: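 Rat cortical primary cultures, 1.5 x 10^5 cells/well, PEI-coated MEA, laminin drop. Continuous exposure DIV 0–12; full media/compound change DIV 5, 9. Readout: electrodes with mean firing ≥5 spikes/min; AUC across days; loss vs DMSO.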
# [4] = CCTE_Shafer_MEA_dev_burst_rate: CCTE's Neural Network Formation Assay for Burst Rate, Shafer Lab (AID 2284042)
# Outline: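 Rat primary cortical cultures on PEI/laminin MEA; compound from plating, re-dosed at DIV 5, 9 media change. Single-electrode bursts/recording length, well mean of active electrodes; AUC over DIV 5–12 recordings; loss-of-signal vs DMSO.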
# [5] = CCTE_Shafer_MEA_dev_bursting_electrodes_number: CCTE's Neural Network Formation Assay for Number of Bursting Electrodes, Shafer Lab (AID 2284043; active = hit-call score of the fitted dose curve at least 0.9, where 1 is the maximum)
# Outline: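 Primary rat cortical neurons were cultured on PEI-coated 48-well MEA plates (16 electrodes/well) and exposed from plating through day 12, with compound renewed at feeds on DIV 5 and 9. Electrodes bursting ≥1 per 2 min were counted on DIV 5, 7, 9, 12; trapezoidal AUC taken.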
# [6] = CCTE_Shafer_MEA_dev_per_burst_interspike_interval: CCTE's Neural Network Formation Assay for Burst Interspike Interval, Shafer Lab (AID 2284044);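 also: mean spike spacing inside bursts as AUC over recordings on days 5 7 9 12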
# Outline: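 Mean interspike interval within single-electrode bursts, averaged over bursting electrodes, from rat cortical cultures on MEA plates recorded on days 5, 7, 9 and 12. Continuous compound exposure from plating; trapezoidal AUC fitted downward relative to DMSO.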
# [7] = CCTE_Shafer_MEA_dev_interburst_interval_mean: CCTE's Neural Network Formation Assay for Mean Interburst Interval, Shafer Lab (AID 2284046);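 also: well-mean interburst interval of bursting electrodes as AUC over four recording days; curve fitted for decrease in interburst interval relative to DMSO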
# Outline: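 Rat cortical neurons, 1.5 x 10^5 cells/well, 48-well MEA; compound from day 0 through DIV 12, media and treatment renewed DIV 5/9. Recordings DIV 5, 7, 9, 12; well-mean interburst interval → trapezoidal AUC, loss direction vs DMSO.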
# [8] = CCTE_Shafer_MEA_dev_network_spike_number: CCTE's Neural Network Formation Assay for Number of Network Spikes, Shafer Lab (AID 2284048);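 also: synchronized bursts across electrodes counted on days 5 7 9 12 and integrated as AUC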
# Outline: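 Primary rat cortical neurons were seeded at 1.5 x 10^5 cells/well on PEI-coated 16-electrode MEA wells with laminin, exposed from plating day 0, compound renewed at DIV 5 and 9. Network spikes were recorded on days 5, 7, 9, 12 and summarized as trapezoidal AUC versus DMSO.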
# [9] = CCTE_Shafer_MEA_dev_network_spike_peak: CCTE's Neural Network Formation Assay for Mean Number of Electrodes in Network Spike, Shafer Lab (AID 2284049)
# Outline: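 Continuous 12-day exposure of rat cortical cultures, starting at plating, on MEA plates. Endpoint: electrodes participating in network-spike peaks, AUC across DIV 5–12, DMSO as negative control.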
# [10] = CCTE_Shafer_MEA_dev_spike_duration_mean: CCTE's Neural Network Formation Assay for Mean Spike Duration, Shafer Lab (AID 2284051);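 also: mean network spike duration pooled as area under curve over DIV 5 to 12 recordings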
# Outline: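 Rat cortical primary cultures, 48-well MEA (16 electrodes/well); compound from plating, renewed DIV 5, 9. Network spike duration (AxIS adaptive detector) recorded DIV 5/7/9/12, combined as trapezoidal AUC; loss direction vs DMSO.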
# [11] = CCTE_Shafer_MEA_dev_network_spike_duration_std: CCTE's Neural Network Formation Assay for Standard Deviation of Network Spike Duration, Shafer Lab (AID 2284052);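 also: area under curve of spike duration SD across recording days 5 to 12; hits are decreases in network spike duration SD versus DMSO vehicle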
# Outline: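 Rat cortical cultures, 1.5 x 10^5 cells/well, exposed continuously from plating to DIV 12 with media/compound renewal at DIV 5, 9. Spontaneous activity recorded DIV 5/7/9/12, AxIS adaptive spike detector; AUC across days; negative direction vs DMSO.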
# [12] = CCTE_Shafer_MEA_dev_per_network_spike_spike_number_mean: CCTE's Neural Network Formation Assay for Mean Number of Spikes in a Network Spike, Shafer Lab (AID 2284053)
# Outline: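 Rat cortical primary cultures on 48-well MEA; compound from day 0, re-dosed with full media change DIV 5, 9. Recorded DIV 5, 7, 9, 12; spikes in 0.05 s window at network-spike peak ÷ total network spikes; AUC; loss vs DMSO.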
# [13] = CCTE_Shafer_MEA_dev_mutual_information_norm: CCTE's Neural Network Formation Assay for Mutual Information Normalization, Shafer Lab (AID 2284091)
# Outline: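 Rat cortical cultures, 48-well MEA, continuous exposure DIV 0–12 with full media/compound change DIV 5 and 9. Readout: inter-electrode mutual information, AxIS adaptive spike detection; AUC across DIV 5/7/9/12 recordings; DMSO baseline, negative fitting direction.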
# [14] = CCTE_Shafer_MEA_dev_correlation_coefficient_mean: CCTE's Neural Network Formation Assay for Mean Correlation Coefficient, Shafer Lab (AID 2284093)
# Outline: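 Rat cortical cultures, 1.5 x 10^5 cells/well, dosed from day 0 for 12 days. Spontaneous spikes recorded DIV 5/7/9/12; electrode-pair correlation coefficients averaged, AUC taken. Fit in loss direction vs DMSO.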
# [15] = CCTE_Mundy_HCI_Cortical_Synap_Neur_Matur_NeuriteSpotCountPerNeuriteLength: CCTE's Synaptogenesis and Neurite Maturation Assay in rat cortical cells for Neurite Spot Count per Neurite Length, Mundy Lab (AID 2284210)
# Outline: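 Rat primary cortical cultures, glia arrested with AraC at DIV 5, were dosed with media change at DIV 7 and fixed at DIV 12. Synaptophysin puncta per MAP2-labelled neurite length were quantified by high-content imaging versus DMSO.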
# [16] = CCTE_Mundy_HCI_Cortical_Synap_Neur_Matur_BPCount: CCTE's Synaptogenesis and Neurite Maturation Assay in rat cortical cells for Branch Point Count, Mundy Lab (AID 2284211)
# Outline: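 Branch point number is quantified by automated imaging of fluorescently labelled neurites and synapses in rat primary cortical neurons exposed from DIV 7 to DIV 12. Activity is analysed relative to DMSO negative control.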
# [17] = CCTE_Mundy_HCI_Cortical_NOG_NeuriteCount: CCTE's Neurite Outgrowth Assay in rat cortical cells for Neurite Count, Mundy Lab (AID 2284212);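 also: cells fixed about two days after chemical exposure began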
# Outline: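 Neurite number per cell from high-content imaging of betaIII-tubulin immunostaining, with Hoechst nuclear counterstain.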
# [18] = CCTE_Mundy_HCI_Cortical_NOG_NeuriteLength: CCTE's Neurite Outgrowth Assay in rat cortical cells for Neurite Length, Mundy Lab (AID 2284213)
# Outline: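 Neurite length was read by high-content imaging of βIII-tubulin-labelled neurites in rat primary cortical cultures. Activity was fitted relative to DMSO.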
# [19] = CCTE_Mundy_HCI_Cortical_Synap_Neur_Matur_NeuriteLength: CCTE's Synaptogenesis and Neurite Maturation Assay in rat cortical cells for Neurite Length, Mundy Lab (AID 2284214)
# Outline: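 Neurite length in rat primary cortical cultures is imaged after MAP2, synaptophysin and Hoechst staining. Dosing starts DIV 7, ending DIV 12; DMSO serves as negative control and baseline.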
# [20] = CCTE_Mundy_HCI_Cortical_Synap_Neur_Matur_NeuriteSpotCountPerNeuron: CCTE's Synaptogenesis and Neurite Maturation Assay in rat cortical cells for Neurite Spot Count per Neuron Count, Mundy Lab (AID 2284215)
# Outline: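 High-content imaging counts synaptophysin puncta along MAP2-labelled neurites per neuron after chemical exposure of rat cortical cells from DIV 7 to termination at DIV 12 (AraC added DIV 5). Loss of signal relative to DMSO.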
# [21] = CCTE_Mundy_HCI_Cortical_Synap_Neur_Matur_SynapseCount: CCTE's Synaptogenesis and Neurite Maturation Assay in rat cortical cells for Synapse Count, Mundy Lab (AID 2284218)
# Outline: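 Synapse count per neuron is measured in rat cortical neurons exposed to chemicals between DIV 7 and DIV 12, with glial growth arrested by AraC at DIV 5. Synaptophysin and MAP2 staining is imaged automatically; activity is fitted relative to DMSO.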
# [22] = CCTE_Mundy_HCI_hN2_NOG_NeuronCount: CCTE's Neurite Outgrowth Assay in human hN2 cells for Neuron Count, Mundy Lab (AID 2284221; active = hit-call score of the fitted dose curve at least 0.9, where 1 is the maximum)
# Outline: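 Read-out is the number of betaIII-tubulin-positive neurons imaged by automated high-content analysis, with DMSO as negative control.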
# [23] = CCTE_Mundy_HCI_Cortical_Synap_Neur_Matur_NeuriteCount: CCTE's Synaptogenesis and Neurite Maturation Assay in rat cortical cells for Neurite Count, Mundy Lab (AID 2284222);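 also: exposure from day 7 to day 12 in vitro with readout at day 12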
# Outline: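 Primary rat cortical cells were plated, treated with AraC at DIV 5, then exposed to chemicals from DIV 7 through DIV 12. After fixation and immunostaining for MAP2 and synaptophysin, imaging quantified neurites, with DMSO as the negative control.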
# [24] = CCTE_Mundy_HCI_Cortical_Synap_Neur_Matur_CellBodySpotCount: CCTE's Synaptogenesis and Neurite Maturation Assay in rat cortical cells for Cell Body Spot Count, Mundy Lab (AID 2284223)
# Outline: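 High-content imaging counts synaptophysin puncta on neuronal cell bodies per neuron after MAP2/synaptophysin immunostaining. Rat primary cortical cells, glia arrested with AraC at DIV 5, were exposed DIV 7–12; signal decrease measured against DMSO.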
# [25] = CCTE_Mundy_HCI_Cortical_NOG_NeuronCount: CCTE's Neurite Outgrowth Assay in rat cortical cells for Neuron Count, Mundy Lab (AID 2284236; active = hit-call score of the fitted dose curve at least 0.9, where 1 is the maximum;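 also: neurons counted by imaging betaIII-tubulin and Hoechst stained cortical cells; cells exposed to compound for about 48 hours before fixation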)
# Outline: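 Read-out: neuron number by high-content imaging of betaIII-tubulin (Alexa Fluor-488) and Hoechst-labelled rat primary cortical cells.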
# [26] = CCTE_Mundy_HCI_Cortical_NOG_BPCount: CCTE's Neurite Outgrowth Assay in rat cortical cells for Branch Point Count, Mundy Lab (AID 2284237)
# Outline: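 Measured 50.33 h after dosing, this morphology endpoint uses rat primary cortical cultures labelled for betaIII-tubulin. Branch points are quantified by high-content imaging, with DMSO as negative control and baseline.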
# [27] = CCTE_Mundy_HCI_hNP1_Casp3_7: CCTE's Caspase-Glo 3/7 Assay in human neuroprogenitor cells for Apoptosis, Mundy Lab (AID 2284240)
# Outline: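 Neuroepithelial-lineage stem cells from WA09 embryonic cells were treated with chemicals after 40–44 h of culture. Twenty-four hours later, caspase-3/7 activation was detected luminescently after a 30 min room-temperature reagent step, with DMSO as baseline.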
# [28] = CCTE_Mundy_HCI_hNP1_CellTiter: CCTE's Cell Titer-Glo 2 Assay in human neuroprogenitor cells for Viability, Mundy Lab (AID 2284241; active = hit-call score of the fitted dose curve at least 0.9, where 1 is the maximum)
# Outline: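 Measures ATP content in human neural progenitors derived from WA09 embryonic cells. Read-out at 26.5 hours after dosing, with DMSO serving as the negative control and baseline.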
# [29] = CCTE_Mundy_HCI_Cortical_Synap_Neur_Matur_NeuronCount: CCTE's Synaptogenesis and Neurite Maturation Assay in rat cortical cells for Neuron Count, Mundy Lab (AID 2284242; active = hit-call score of the fitted dose curve at least 0.9, where 1 is the maximum;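 also: neuron number from Hoechst nuclei and MAP2 staining by high-content imaging; hits reduce neuron count versus DMSO baseline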)
# Outline: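 Imaging-based neuron count in rat cortical cultures after chemical exposure from DIV 7 to DIV 12, with AraC added at DIV 5. Activity is fitted relative to DMSO.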
smiles,measurement,setting,value
C[C@H](N)Cc1ccccc1,outcome,[1],inactive
same,outcome,[2],inactive
same,outcome,[3],inactive
same,outcome,[4],inactive
same,outcome,[5],inactive
same,outcome,[6],inactive
same,outcome,[7],inactive
same,outcome,[8],inactive
same,outcome,[9],inactive
same,outcome,[10],inactive
same,outcome,[11],inactive
same,outcome,[12],inactive
same,outcome,[13],inactive
same,outcome,[14],inactive
same,outcome,[15],inactive
same,outcome,[16],inactive
same,outcome,[17],inactive
same,outcome,[18],inactive
same,outcome,[19],inactive
same,outcome,[20],inactive
same,outcome,[21],inactive
same,outcome,[22],inactive
same,outcome,[23],inactive
same,outcome,[24],inactive
same,outcome,[25],inactive
same,outcome,[26],inactive
same,outcome,[27],inactive
same,outcome,[28],inactive
same,AC50,[29],0.0436 µM (active)
